Hits are enriched below; roughly 3.9% of the tested compounds scored in any of these assays.
sPLA2-III inh: Inhibits HGIII-sPLA2 liposome hydrolysis, primary screen. Q9NZ20. QFRET BODIPY PC-A2 liposome hydrolysis, fluorescence. inhibition, % at 12.2 µM. hit rate 0.56% among 370,000. AID 743126;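 active = inhibition above mean plus 3 SD of compounds lying within the high and low control bounds, cut at about 19% in these data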
AHR act: activators of human aryl hydrocarbon receptor. P35869. AHR-responsive luciferase reporter cells, luminescence. activation, % at 5 µM. hit rate 2.5% among 320,000; in the data active = activation above about 47%
PLCg1 inh: blocks human PLC-gamma1 enzyme activity; inhibition, % at 12.2 µM; hit rate 0.84% among 370,000; P19174; purified PLC-gamma1, fluorogenic substrate, fluorescence; AID 720700; in the data active = inhibition above about 9.5%
PLCb3 inh: PLC-beta3 (human) inhibition, primary screen; inhibition, % at 12.2 µM; Purified PLC-beta3, fluorogenic substrate, fluorescence; hit rate 0.18% among 370,000; AID 720704; in the data active = inhibition above about 11%
Target sequence (Q01970 whole entry, looked up): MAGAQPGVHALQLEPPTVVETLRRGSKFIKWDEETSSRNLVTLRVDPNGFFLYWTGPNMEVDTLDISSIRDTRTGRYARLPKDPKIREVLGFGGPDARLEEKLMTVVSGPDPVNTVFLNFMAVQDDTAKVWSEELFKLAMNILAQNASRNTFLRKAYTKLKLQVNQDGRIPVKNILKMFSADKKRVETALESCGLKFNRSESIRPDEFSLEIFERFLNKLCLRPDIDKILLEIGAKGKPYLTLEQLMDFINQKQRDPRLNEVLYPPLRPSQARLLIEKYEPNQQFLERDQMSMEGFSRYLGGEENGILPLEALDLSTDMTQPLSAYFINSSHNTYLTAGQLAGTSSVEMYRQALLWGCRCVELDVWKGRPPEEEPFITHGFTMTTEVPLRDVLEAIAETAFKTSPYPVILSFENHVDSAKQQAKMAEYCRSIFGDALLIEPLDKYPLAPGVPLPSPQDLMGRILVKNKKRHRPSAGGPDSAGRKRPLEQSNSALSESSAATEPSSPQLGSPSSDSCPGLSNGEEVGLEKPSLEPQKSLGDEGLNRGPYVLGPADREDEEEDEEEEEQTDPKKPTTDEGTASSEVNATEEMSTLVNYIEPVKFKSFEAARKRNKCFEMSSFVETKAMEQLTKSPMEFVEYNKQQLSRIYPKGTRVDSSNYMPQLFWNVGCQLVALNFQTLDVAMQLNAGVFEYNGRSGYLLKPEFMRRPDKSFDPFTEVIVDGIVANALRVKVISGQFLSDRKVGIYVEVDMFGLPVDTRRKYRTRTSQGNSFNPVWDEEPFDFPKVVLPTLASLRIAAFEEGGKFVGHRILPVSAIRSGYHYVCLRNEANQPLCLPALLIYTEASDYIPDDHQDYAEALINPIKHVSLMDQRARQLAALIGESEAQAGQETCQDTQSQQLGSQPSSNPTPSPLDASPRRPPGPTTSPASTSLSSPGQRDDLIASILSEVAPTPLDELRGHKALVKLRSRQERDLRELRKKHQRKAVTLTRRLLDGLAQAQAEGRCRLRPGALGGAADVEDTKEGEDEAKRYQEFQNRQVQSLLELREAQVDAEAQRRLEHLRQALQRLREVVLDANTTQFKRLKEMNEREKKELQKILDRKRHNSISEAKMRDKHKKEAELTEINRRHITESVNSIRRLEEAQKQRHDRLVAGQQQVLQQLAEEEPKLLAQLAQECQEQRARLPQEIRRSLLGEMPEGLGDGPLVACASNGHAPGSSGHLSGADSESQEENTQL
HIF activator: HIF pathway transcriptional activation. hit rate 0.32% among 300,000. activation, % at 7.5 µM (by protocol). U2OS HRE-luciferase reporter, luminescence; normalized: DMSO 0%, desferrioxamine 100%;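 active = mean activation of at least 10% of the iron chelator positive control signal, with at least half of replicates also reaching 10%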
CR mimetic SO: yeast age-related superoxide inhibition as caloric restriction mimetic. S. cerevisiae aged cells, superoxide DHE fluorescence; active compounds read low. superoxide response (% of plate mean), % at 10 µM. hit rate 0.18% among 330,000. AID 2690;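 active = superoxide response under a set limit, about three screen SD below normal, cut at about 65% in these data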;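 note: yeast aged for seven days with compound at 30 °C before DHE staining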
Numbers stand for hits; 0 = inactive; - = no result shown.

SMILES	sPLA2-III inh	AHR act	PLCg1 inh	PLCb3 inh	HIF activator	CR mimetic SO
O=C(CSc1nc2ccccc2c(=O)n1-c1ccc(Cl)cc1)c1ccco1	0	0	0	0	0	0
O=C(C(=O)N1CCC(CNC(=O)c2sc3ccccc3c2Cl)CC1)c1cccs1	0	-	0	0	-	-
O=C(O)COc1ccccc1C=NNC(=O)Cc1cc(=O)[nH][nH]1	0	-	0	0	-	-
O=C(Nc1cccc2cccnc12)c1ccccc1Cl	0	0	0	0	0	0
CN1Cc2nnn(CC3CCCCC3)c2-c2ccccc2S1(=O)=O	0	-	0	0	-	-
COC(=O)c1ccc(CNC(=O)Cn2nnnc2CN(C)C(C)C)cc1	0	56.1	0	0	0	0
N#CCc1nc2ccccc2c(=O)[nH]1	0	0	0	0	0	0
O=C(N/N=C/c1ccc(-c2ccccc2[N+](=O)[O-])o1)c1cccnc1	0	54.7	0	0	0	0
CCCC(=O)NC(c1cccs1)c1cc(Cl)c2cccnc2c1O (configuration not stated)	0	0	0	0	29	0
O=C(Nc1nnc(C2CC2)s1)c1cc([N+](=O)[O-])ccc1N1CCCCC1	0	49	0	0	0	0
S=C1NC(c2ccccc2)=CC(c2ccccc2)N1 (configuration not stated)	0	0	0	0	0	0
O=C(NC1CC1)c1ccccc1NC(=O)c1ccccc1OC(F)F	0	-	0	0	-	-
CC(C)(C)NC(=O)CSc1ncccc1-c1nc2ccccc2[nH]1	0	0	0	0	0	0
Cc1cccc(C)c1Nc1nnc(SCC(=O)c2ccc(Br)s2)s1	0	0	0	0	0	0
CCCCOC(=O)Nc1ccc(S(=O)(=O)Nc2nccs2)cc1	0	0	0	0	0	0
COc1ccc(NC(=O)N2C[C@H]3CON(C)[C@H]3C[C@H]2c2ccc(N3CCCCC3)cc2)cc1	0	-	0	0	-	-
O=C(Nc1cc(SCCO)cc([N+](=O)[O-])c1)c1ccc(Br)o1	0	52	0	0	0	0
Cc1cccc(NC(=O)Cc2c(F)cccc2Cl)n1	0	0	0	0	0	0
O=S(=O)(Nc1c(O)ccc2ccccc12)c1ccc(F)cc1	0	55	0	0	0	0
Cc1ccc(C(=O)NNC2=Nc3cccc4cccc2c34)cc1	0	79	0	0	0	0
O=c1c2ccccc2nnn1CSc1ccccc1	0	60	0	0	0	0
O=C1OC(Oc2ccccc2)(c2ccccc2)c2ccccc21 (configuration not stated)	0	0	0	0	0	0
COc1cc(/C=C2/NC(=O)NC2=O)cc(Br)c1OCc1ccccc1	0	59	0	0	0	0
CCOC(=O)N1CCN(S(=O)(=O)c2c(C(=O)N3CCCCC3)c(C)n(C)c2C)CC1	0	0	0	0	0	0
CN(C)c1ccc(C(C[N+](=O)[O-])c2c(N)n(C)c(=O)n(C)c2=O)c(F)c1C#N (configuration not stated)	0	63	0	0	0	0
SMILES	sPLA2-III inh	AHR act	PLCg1 inh	PLCb3 inh	HIF activator	CR mimetic SO
Cn1c(-c2nnn(-c3ccc(F)cc3)n2)cc2ccccc21	0	69	0	0	0	0
O=C(CNC(=O)C1COc2ccccc2O1)N/N=C\c1ccc(Br)cc1 (configuration not stated)	0	0	0	0	0	0
CC(/C=N/n1c(-c2ccncc2)n[nH]c1=S)=C\c1ccco1	23.3	0	0	0	0	0
Cc1ccc(C)c(NC(=O)Nc2ccc3c(c2)OCO3)c1	0	64	0	0	0	0
Cc1c(Cl)c([N+](=O)[O-])nn1Cc1ccc(C(=O)N/N=C\c2cccc(Br)c2)o1	0	55	0	0	0	0
c1ccc2c3n(nc2c1)CCCCO3	0	0	0	0	-	0
Cc1ccccc1C(=O)NNC(=S)NC(=O)c1ccc(Cl)cc1Cl	0	0	0	0	0	0
Cc1cc(Oc2cccnc2)ccc1NC(=O)CCc1c[nH]c2ccccc12	0	-	0	0	-	-
O=C(Nc1cccc(C(F)(F)F)c1)c1cccnc1	-	56	-	-	0	0
N#CCCCSc1ncccc1-c1nc2ccccc2[nH]1	0	0	0	0	0	0
CC1(C)O[C@@H]2[C@H](O1)[C@@H](CO)O[C@H]2n1ccc(=O)[nH]c1=O	0	0	0	0	-	0
CCc1ccc(Nc2ncccc2C#N)cc1	0	52.1	0	0	0	0
Cc1cc(=O)[nH]c(/N=C(\N)Nc2ccc(SC(F)F)cc2)n1	0	68	0	0	0	0
Cc1cc2nc(-c3cccnc3SCC(=O)NCc3ccco3)[nH]c2cc1C	0	64	0	0	0	0
Cc1cccn2c(=O)c(C=O)c(N3CCN(c4ccc(F)cc4)CC3)nc12	0	64	0	0	0	0
O=S(=O)(NNc1ncc(C(F)(F)F)cc1Cl)c1ccccc1	0	69	0	0	-	0
COc1cccc(NC(=S)Nc2ccc(O)cc2)c1	0	0	0	0	0	0
Cc1oc(-c2ccc(C(F)(F)F)cc2)nc1CN(Cc1ccccn1)C[C@@H]1CCC(=O)N1	0	75.2	0	0	0	0
CCCCCNC(=O)C(=O)C1C(=O)Nc2ccccc21 (configuration not stated)	0	0	0	0	0	56
O=C(Nc1ccc(Br)cc1)c1cccnc1N1CCCCC1	0	50	0	0	0	0
CCOC(=O)C1(Cc2cccc(Cl)c2)CCCN(C(=O)C(C)(C)C)C1 (configuration not stated)	0	0	0	0	0	0
COc1cc(NS(C)(=O)=O)c(OC)cc1NC(=O)c1ccccc1	0	0	0	0	0	0
O=C(Nc1ncccc1O)c1ccc(S(=O)(=O)Nc2ccccc2)cc1	0	0	0	0	72	0
O=C(NCCc1c[nH]c2ccccc12)OCc1cn(-c2ccc(Cl)cc2)nn1	0	-	0	0	-	-
Cc1cc2nc(C)c(Cl)c(=O)n2[nH]1	0	0	0	0	0	0
SMILES	sPLA2-III inh	AHR act	PLCg1 inh	PLCb3 inh	HIF activator	CR mimetic SO
Cc1cc(C)n(-c2ccc([N+](=O)[O-])cc2)n1	0	0	0	0	0	0
CCC(C)C(=O)Nc1nc(C)c(-c2csc(Nc3ccc(Cl)cc3)n2)s1 (configuration not stated)	0	50.9	0	0	0	-
Cc1ccc(C)c(C(=O)Nc2c(C(N)=O)oc3ccccc23)c1	0	0	0	0	0	0
Cc1ccc(-c2cc(C(=O)N3CCCCCC3)no2)cc1	0	0	0	0	12.4	0
Cc1ccc(-c2cc(=O)c3ccccc3[nH]2)cc1	0	50	0	0	0	0
O=C(OCc1cn(Cc2cccc(Cl)c2)nn1)N1CCOCC1	0	-	0	0	-	-
CN(C)CCN(C(=O)/C=C/c1cccs1)c1nc2ccc(F)cc2s1	0	48.9	0	0	0	0
Oc1ccc(CN2CCC(Cc3ccccc3)CC2)c2cccnc12	0	-	0	0	17.9	-
Cc1cccc(-c2n[nH]c(=S)n2/N=C/C=C/c2ccco2)c1	31.1	0	0	0	0	0

Screens (PubChem)
